Common to all, as to assay: DAPPL (digital affinity profiling via proximity ligation, sequencing); 10 mM Tris-HCl pH 7.5, 50 mM NaCl, 1 mM DTT, 4% glycerol, room temperature, 30 min; GST-TFs on glutathione beads, 16-mer random dsDNA library, 0.1% formaldehyde crosslink after washing; high values mean tight binding
For experiment [1], the target named is T1, FEV (Homo sapiens, UniProt Q99581 1-238).
T1 sequence: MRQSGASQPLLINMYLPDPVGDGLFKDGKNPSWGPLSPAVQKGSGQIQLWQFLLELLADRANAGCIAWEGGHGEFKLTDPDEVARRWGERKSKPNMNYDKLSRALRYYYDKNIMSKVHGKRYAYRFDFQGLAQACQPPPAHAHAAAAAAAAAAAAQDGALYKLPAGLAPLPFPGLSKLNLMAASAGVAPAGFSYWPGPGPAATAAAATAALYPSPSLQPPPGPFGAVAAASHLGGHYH
The settings on record: protein: recombinant; tags: N-terminal GST; dsDNA, one strand shown. Put shortly:
(§1)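 After expression in yeast as GST fusions, human transcription factors were bound to glutathione beads, DNA-barcoded and mixed with a tag-only sample. The pools were incubated with 200 nmole of a 16-mer random double-stranded DNA library in Tris/NaCl/DTT/glycerol buffer (30 min, room temperature), washed and crosslinked with 0.1% formaldehyde. Proximity ligation with BsaI/T4 ligase ran for 1 h at 37 °C, before PCR amplification and sequencing on an Illumina NextSeq500. Binding signal is a hexamer's read frequency for a factor divided by its frequency for the tag-only sample.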

Experiment [2] addresses ETV5 (Homo sapiens, UniProt P41161 1-510). The settings on record: protein: recombinant; tags: N-terminal GST; dsDNA, one strand shown. In a few lines:
as §1

Experiment [3] addresses HSF1 (Homo sapiens, UniProt Q00613 1-529). The settings on record: protein: recombinant; tags: N-terminal GST; chain copies: 3; dsDNA, one strand shown. In a few lines: as §1
Experiment [4] addresses T2, SPIC (Homo sapiens, UniProt Q8N5J4 1-248).
T2 sequence: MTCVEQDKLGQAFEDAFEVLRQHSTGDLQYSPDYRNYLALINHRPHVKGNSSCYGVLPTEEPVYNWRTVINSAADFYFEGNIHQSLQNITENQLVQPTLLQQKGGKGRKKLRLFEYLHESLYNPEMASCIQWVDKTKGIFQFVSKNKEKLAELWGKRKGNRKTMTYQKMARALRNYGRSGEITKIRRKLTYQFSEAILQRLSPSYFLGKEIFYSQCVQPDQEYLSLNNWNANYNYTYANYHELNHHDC
The settings on record: protein: recombinant; tags: N-terminal GST; dsDNA, one strand shown. Put shortly:
as §1

In experiment [5] the target is ELF4 (Homo sapiens, UniProt Q99607 1-663). As to conditions: protein: recombinant; tags: N-terminal GST; dsDNA, one strand shown. Put shortly:
as §1

Experiment [6] concerns the target T3, ELK4 (Homo sapiens, UniProt P28324-2 1-405).
T3 sequence: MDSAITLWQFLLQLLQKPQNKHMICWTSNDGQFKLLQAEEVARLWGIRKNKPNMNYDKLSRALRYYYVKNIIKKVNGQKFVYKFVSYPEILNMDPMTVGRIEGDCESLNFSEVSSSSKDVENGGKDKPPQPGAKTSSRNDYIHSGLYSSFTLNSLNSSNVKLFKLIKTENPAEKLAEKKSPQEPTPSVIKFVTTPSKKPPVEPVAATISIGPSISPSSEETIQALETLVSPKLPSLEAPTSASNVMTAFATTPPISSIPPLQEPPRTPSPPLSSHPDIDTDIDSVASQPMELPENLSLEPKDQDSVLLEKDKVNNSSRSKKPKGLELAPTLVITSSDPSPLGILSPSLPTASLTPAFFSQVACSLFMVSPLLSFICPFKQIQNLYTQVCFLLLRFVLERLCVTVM
As to conditions: protein: recombinant; tags: N-terminal GST; dsDNA, one strand shown. In a few lines:
as §1

Experiment [7] addresses T4, ETV2 (Homo sapiens, UniProt O00321 1-342).
T4 sequence: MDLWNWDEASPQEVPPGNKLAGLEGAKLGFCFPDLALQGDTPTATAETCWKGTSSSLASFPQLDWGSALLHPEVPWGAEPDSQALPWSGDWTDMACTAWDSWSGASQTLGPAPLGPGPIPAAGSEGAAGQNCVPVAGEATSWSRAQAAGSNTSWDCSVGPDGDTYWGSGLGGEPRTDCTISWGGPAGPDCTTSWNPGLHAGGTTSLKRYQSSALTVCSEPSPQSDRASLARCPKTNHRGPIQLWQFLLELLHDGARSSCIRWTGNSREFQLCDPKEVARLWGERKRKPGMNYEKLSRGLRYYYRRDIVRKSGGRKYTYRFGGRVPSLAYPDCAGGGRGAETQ
As to conditions: protein: recombinant; tags: N-terminal GST; dsDNA, one strand shown. Put shortly:
as §1

Experiment [8] addresses T5, ELF3 (Homo sapiens, UniProt P78545 1-371).
T5 sequence: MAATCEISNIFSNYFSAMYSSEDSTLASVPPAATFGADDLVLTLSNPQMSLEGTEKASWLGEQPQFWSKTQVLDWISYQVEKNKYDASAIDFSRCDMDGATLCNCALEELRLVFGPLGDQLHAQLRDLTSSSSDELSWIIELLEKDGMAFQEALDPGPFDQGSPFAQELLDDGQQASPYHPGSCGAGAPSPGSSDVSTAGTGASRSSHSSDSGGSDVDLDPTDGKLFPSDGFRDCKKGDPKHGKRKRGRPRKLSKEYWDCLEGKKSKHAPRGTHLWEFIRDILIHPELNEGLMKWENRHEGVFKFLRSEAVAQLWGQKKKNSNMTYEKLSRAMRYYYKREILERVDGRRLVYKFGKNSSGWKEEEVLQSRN
The settings on record: protein: recombinant; tags: N-terminal GST; dsDNA, one strand shown. Put shortly: as §1

The target of experiment [9] is CRX (Homo sapiens, UniProt O43186 1-299). As to conditions: protein: recombinant; tags: N-terminal GST; dsDNA, one strand shown. In a few lines: as §1
Sequence of CRX (O43186 whole entry): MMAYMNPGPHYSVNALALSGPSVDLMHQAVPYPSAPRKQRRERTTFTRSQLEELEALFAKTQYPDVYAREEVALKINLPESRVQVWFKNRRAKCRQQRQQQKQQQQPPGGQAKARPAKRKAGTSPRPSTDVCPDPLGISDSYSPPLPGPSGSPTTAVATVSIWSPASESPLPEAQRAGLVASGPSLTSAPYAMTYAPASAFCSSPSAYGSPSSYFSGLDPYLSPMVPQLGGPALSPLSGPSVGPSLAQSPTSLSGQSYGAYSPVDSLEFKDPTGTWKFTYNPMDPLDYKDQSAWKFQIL
Experiment [10] has as its target ETV1 (Homo sapiens, UniProt P50549 1-477). The settings on record: protein: recombinant; tags: N-terminal GST; dsDNA, one strand shown. Put shortly: as §1

Sequence of ELF4 (Q99607 whole entry): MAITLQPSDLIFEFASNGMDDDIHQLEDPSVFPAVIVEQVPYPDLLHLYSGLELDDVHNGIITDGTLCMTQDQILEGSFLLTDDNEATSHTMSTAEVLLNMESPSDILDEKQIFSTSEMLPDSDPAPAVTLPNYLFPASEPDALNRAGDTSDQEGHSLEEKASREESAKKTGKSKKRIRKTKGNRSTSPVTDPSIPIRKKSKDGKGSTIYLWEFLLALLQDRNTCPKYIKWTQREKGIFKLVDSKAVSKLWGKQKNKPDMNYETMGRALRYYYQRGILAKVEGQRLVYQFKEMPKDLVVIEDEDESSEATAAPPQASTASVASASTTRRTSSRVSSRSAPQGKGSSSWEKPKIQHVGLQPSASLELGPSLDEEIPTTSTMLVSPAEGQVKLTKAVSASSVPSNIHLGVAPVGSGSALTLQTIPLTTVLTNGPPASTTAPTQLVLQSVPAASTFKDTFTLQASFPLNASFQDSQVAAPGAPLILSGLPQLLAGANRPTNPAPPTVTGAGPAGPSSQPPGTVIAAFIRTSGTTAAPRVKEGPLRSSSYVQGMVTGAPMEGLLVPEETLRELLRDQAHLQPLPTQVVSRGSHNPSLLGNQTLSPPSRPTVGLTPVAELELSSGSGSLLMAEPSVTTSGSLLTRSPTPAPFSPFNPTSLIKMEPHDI
Sequence of ETV1 (P50549 whole entry): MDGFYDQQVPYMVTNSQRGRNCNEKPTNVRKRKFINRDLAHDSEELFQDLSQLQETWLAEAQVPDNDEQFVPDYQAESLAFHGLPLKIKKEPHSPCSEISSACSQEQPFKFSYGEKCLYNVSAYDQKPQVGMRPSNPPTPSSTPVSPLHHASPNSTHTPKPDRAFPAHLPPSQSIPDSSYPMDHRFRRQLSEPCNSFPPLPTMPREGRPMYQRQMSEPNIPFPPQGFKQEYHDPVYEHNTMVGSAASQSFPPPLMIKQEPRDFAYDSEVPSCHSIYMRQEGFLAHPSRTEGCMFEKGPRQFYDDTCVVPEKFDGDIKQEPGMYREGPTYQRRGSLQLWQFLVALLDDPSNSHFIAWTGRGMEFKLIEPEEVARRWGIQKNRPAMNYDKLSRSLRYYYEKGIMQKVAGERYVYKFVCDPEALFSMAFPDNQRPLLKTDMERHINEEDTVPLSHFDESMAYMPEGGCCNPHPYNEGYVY
Sequence of HSF1 (Q00613 whole entry): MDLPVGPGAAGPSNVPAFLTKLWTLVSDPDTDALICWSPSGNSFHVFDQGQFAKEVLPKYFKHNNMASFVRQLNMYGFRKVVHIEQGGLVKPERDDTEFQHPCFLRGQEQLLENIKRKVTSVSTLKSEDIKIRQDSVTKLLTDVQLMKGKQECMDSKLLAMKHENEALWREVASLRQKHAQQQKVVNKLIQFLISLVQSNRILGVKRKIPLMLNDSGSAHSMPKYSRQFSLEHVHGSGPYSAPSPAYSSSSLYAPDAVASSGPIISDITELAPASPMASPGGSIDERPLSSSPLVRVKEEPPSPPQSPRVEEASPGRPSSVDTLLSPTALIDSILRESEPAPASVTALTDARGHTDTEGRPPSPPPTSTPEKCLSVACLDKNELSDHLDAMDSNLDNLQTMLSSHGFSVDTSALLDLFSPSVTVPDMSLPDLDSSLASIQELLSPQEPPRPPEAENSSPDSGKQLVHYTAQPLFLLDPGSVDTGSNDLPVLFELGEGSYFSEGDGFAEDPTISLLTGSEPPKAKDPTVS
Sequence of ETV5 (P41161 whole entry): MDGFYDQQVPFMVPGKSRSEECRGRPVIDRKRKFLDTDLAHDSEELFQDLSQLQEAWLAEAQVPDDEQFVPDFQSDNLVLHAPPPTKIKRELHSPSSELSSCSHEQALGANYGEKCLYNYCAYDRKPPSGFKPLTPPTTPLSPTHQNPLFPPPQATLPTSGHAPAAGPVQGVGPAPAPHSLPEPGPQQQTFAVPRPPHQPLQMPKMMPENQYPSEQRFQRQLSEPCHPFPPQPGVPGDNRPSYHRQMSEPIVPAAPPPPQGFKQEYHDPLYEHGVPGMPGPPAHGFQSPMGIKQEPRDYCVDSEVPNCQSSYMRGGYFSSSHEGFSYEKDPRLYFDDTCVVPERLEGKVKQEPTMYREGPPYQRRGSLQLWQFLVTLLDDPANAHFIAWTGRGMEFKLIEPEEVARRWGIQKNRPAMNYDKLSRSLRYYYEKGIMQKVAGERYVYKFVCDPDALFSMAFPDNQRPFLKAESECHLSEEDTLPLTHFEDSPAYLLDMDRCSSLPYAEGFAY

With TACGTA, the binding signal was 1.27 fold enrichment (6-mer frequency, TF over GST control) in experiment [1]; 1.37 fold enrichment (6-mer frequency, TF over GST control) in [2]; 1.23 fold enrichment (6-mer frequency, TF over GST control) in [3]; 1.27 fold enrichment (6-mer frequency, TF over GST control) in [4]; 1.33 fold enrichment (6-mer frequency, TF over GST control) in experiment [5]; 1.3 fold enrichment (6-mer frequency, TF over GST control) in [6]. The binding signal in [7] was 1.33 fold enrichment (6-mer frequency, TF over GST control); in experiment [8], 1.4 fold enrichment (6-mer frequency, TF over GST control); in [9] it was 1.49 fold enrichment (6-mer frequency, TF over GST control); in experiment [10], 1.4 fold enrichment (6-mer frequency, TF over GST control).
With ATCTAA, the binding signal in experiment [1] is 1.14 fold enrichment (6-mer frequency, TF over GST control); in experiment [2], 1.15 fold enrichment (6-mer frequency, TF over GST control); in [3], 1.49 fold enrichment (6-mer frequency, TF over GST control); in [4], 1.13 fold enrichment (6-mer frequency, TF over GST control); in [5] it was 1.23 fold enrichment (6-mer frequency, TF over GST control); in [6] it was 1.24 fold enrichment (6-mer frequency, TF over GST control). Moreover, the binding signal in experiment [7] was 1.22 fold enrichment (6-mer frequency, TF over GST control); in [8], 1.12 fold enrichment (6-mer frequency, TF over GST control); in [9], 1.83 fold enrichment (6-mer frequency, TF over GST control); in [10], 1.16 fold enrichment (6-mer frequency, TF over GST control).
As to ACCTCT, the binding signal in experiment [1] was 1.3 fold enrichment (6-mer frequency, TF over GST control); in experiment [2] it was 1.31 fold enrichment (6-mer frequency, TF over GST control); in [3], 1.18 fold enrichment (6-mer frequency, TF over GST control); in experiment [4], 1.47 fold enrichment (6-mer frequency, TF over GST control); in experiment [5], 1.33 fold enrichment (6-mer frequency, TF over GST control); in experiment [6], 1.29 fold enrichment (6-mer frequency, TF over GST control). Besides, the binding signal in experiment [7] was 1.35 fold enrichment (6-mer frequency, TF over GST control); in experiment [8], 1.51 fold enrichment (6-mer frequency, TF over GST control); in experiment [9] it was 1.19 fold enrichment (6-mer frequency, TF over GST control); in experiment [10], 1.3 fold enrichment (6-mer frequency, TF over GST control).
Take TTTACA: the binding signal in experiment [1] was 1.2 fold enrichment (6-mer frequency, TF over GST control); in experiment [2], 1.19 fold enrichment (6-mer frequency, TF over GST control); in experiment [3] it was 1.32 fold enrichment (6-mer frequency, TF over GST control); in experiment [4], 1.19 fold enrichment (6-mer frequency, TF over GST control); in [5] it was 1.26 fold enrichment (6-mer frequency, TF over GST control); in experiment [6], 1.32 fold enrichment (6-mer frequency, TF over GST control). The binding signal was 1.26 fold enrichment (6-mer frequency, TF over GST control) in [7]; 1.4 fold enrichment (6-mer frequency, TF over GST control) in experiment [8]; 1.55 fold enrichment (6-mer frequency, TF over GST control) in experiment [9]; 1.3 fold enrichment (6-mer frequency, TF over GST control) in experiment [10].
As to TCCGAA, the binding signal in [1] is 1.24 fold enrichment (6-mer frequency, TF over GST control); in experiment [2] it was 1.31 fold enrichment (6-mer frequency, TF over GST control); in [3], 1.48 fold enrichment (6-mer frequency, TF over GST control); in experiment [4] it was 1.43 fold enrichment (6-mer frequency, TF over GST control); in experiment [5], 1.21 fold enrichment (6-mer frequency, TF over GST control); in experiment [6], 1.23 fold enrichment (6-mer frequency, TF over GST control). Further, the binding signal in [7] was 1.46 fold enrichment (6-mer frequency, TF over GST control); in [8] it was 1.1 fold enrichment (6-mer frequency, TF over GST control); in experiment [9] it was 1.28 fold enrichment (6-mer frequency, TF over GST control); in experiment [10] it was 1.19 fold enrichment (6-mer frequency, TF over GST control).
For the sequence TACTTC, the binding signal in [1] was 4.27 fold enrichment (6-mer frequency, TF over GST control); in experiment [2] it was 3.65 fold enrichment (6-mer frequency, TF over GST control); in experiment [3], 1.43 fold enrichment (6-mer frequency, TF over GST control); in [4] it was 3.27 fold enrichment (6-mer frequency, TF over GST control); in experiment [5], 3.17 fold enrichment (6-mer frequency, TF over GST control); in experiment [6] it was 3.03 fold enrichment (6-mer frequency, TF over GST control). The binding signal is 3.6 fold enrichment (6-mer frequency, TF over GST control) in experiment [7]; 3.4 fold enrichment (6-mer frequency, TF over GST control) in [8]; 1.48 fold enrichment (6-mer frequency, TF over GST control) in [9]; 3.6 fold enrichment (6-mer frequency, TF over GST control) in experiment [10].
For the sequence TTTTCG, the binding signal is 1.23 fold enrichment (6-mer frequency, TF over GST control) in experiment [1]; 1.27 fold enrichment (6-mer frequency, TF over GST control) in experiment [2]; 1.53 fold enrichment (6-mer frequency, TF over GST control) in experiment [3]; 1.11 fold enrichment (6-mer frequency, TF over GST control) in [4]; 1.29 fold enrichment (6-mer frequency, TF over GST control) in experiment [5]; 1.08 fold enrichment (6-mer frequency, TF over GST control) in experiment [6]. Further, the binding signal is 1.33 fold enrichment (6-mer frequency, TF over GST control) in [7]; 1.11 fold enrichment (6-mer frequency, TF over GST control) in experiment [8]; 1.28 fold enrichment (6-mer frequency, TF over GST control) in experiment [9]; 1.2 fold enrichment (6-mer frequency, TF over GST control) in experiment [10].
